Source: PubChem BioAssay (NCI)
About 79,000 compounds went through this panel and 15% of them were active in at least one assay; those are over-represented in the sample as a whole. Calls of active or inactive are those of the source. Rule as the data show it: active = growth inhibition above about 70%; inactive = the rest.

What was measured:
[1] = NCI Yeast Anticancer Drug Screen. Data for the rad50 strain (AID 155);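 also: 0% = growth of vehicle-only cultures of the same strain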; conditions: S. cerevisiae rad50 strain growth inhibition, active compounds read high
How it was run: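 A DNA repair-deficient yeast mutant serves as the test organism; compound-induced growth inhibition is calculated against vehicle-treated cells.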

[2] = NCI Yeast Anticancer Drug Screen. Data for the mec2-1 strain (AID 157); conditions: S. cerevisiae mec2-1 strain, active compounds read high
How it was run: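 Mutant yeast (mec2-1) grown with compound; growth inhibition relative to vehicle control reported.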

[3] = NCI Yeast Anticancer Drug Screen. Data for the sgs1 mgt1 strain (AID 161);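 also: 0% = growth of cultures given vehicle only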; conditions: S. cerevisiae sgs1 mgt1 strain, active compounds read high
How it was run: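 Growth of a repair-deficient yeast mutant was monitored after compound treatment and expressed as inhibition relative to vehicle-treated cultures.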

[4] = NCI Yeast Anticancer Drug Screen. Data for the cln2 rad14 strain (AID 165);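 also: 0% = growth equal to vehicle treated cultures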; conditions: S. cerevisiae cln2 rad14 strain, active compounds read high
How it was run: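 Readout is yeast growth inhibition versus vehicle-treated controls, using a strain with cln2 and rad14 alterations exposed to compound.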

[5] = NCI Yeast Anticancer Drug Screen. Data for the bub3 strain (AID 167); conditions: S. cerevisiae bub3 mutant strain, active compounds read high
How it was run: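 Inhibition values come from growth of compound-treated mutant yeast normalised to vehicle-treated controls.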

[6] = NCI Yeast Anticancer Drug Screen. Data for the mlh1 rad18 strain (AID 175); conditions: S. cerevisiae mlh1 rad18 strain growth inhibition, active compounds read high
How it was run: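 Genetically defined yeast (DNA repair-deficient) exposed to compounds; growth inhibition determined relative to vehicle.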

[7] = at 5.0 µM (retest, dose inferred, filed as 0.5)
[8] = at 50.0 µM (retest, dose inferred, filed as 5.0)

Measured: growth inhibition

CC(=O)c1c(O)c2ccc(Cl)cc2[nH]c1=O
active: [1]; [7] 73% | [1]; [8] 90% | [1]; at 50.0 µM 79.2% | [2]; [8] 87% | [3]; [7] 79% | [3]; [8] 95% | [3]; at 50.0 µM 83.2% | [5]; [7] 71% | [5]; [8] 91% | [6]; [7] 72% | [6]; [8] 94%
inactive: [2]; [7] 36% | [2]; at 50.0 µM 14.7% | [4]; [7] 25% | [4]; [8] 59% | [4]; at 50.0 µM 31.5% | [5]; at 50.0 µM 38.2% | [6]; at 50.0 µM 66.7%

O=[N+]([O-])c1cc([N+](=O)[O-])c2ccccc2c1O
active: [1]; [8] 90% | [1]; at 50.0 µM 75% | [2]; [8] 90% | [3]; [8] 89% | [3]; at 50.0 µM 88.8% | [5]; [8] 87% | [6]; [8] 92% | [6]; at 50.0 µM 82.3%
inactive: [1]; [7] 17% | [2]; [7] 8% | [2]; at 50.0 µM 65.1% | [3]; [7] 7% | [4]; [7] -6% | [4]; [8] 48% | [4]; at 50.0 µM 52% | [5]; [7] 2% | [5]; at 50.0 µM 61% | [6]; [7] 9%

CS(=O)(=O)OCCN(CCOS(C)(=O)=O)c1ccc(C=Nc2ccc(-c3csc(-c4ccc(Br)cc4)n3)cc2)c(Cl)c1
inactive: [1]; [7] 0% | [2]; [7] -4% | [2]; [8] 51% | [2]; at 50.0 µM 56.2% | [3]; [7] 1% | [4]; [7] -10% | [4]; [8] 68% | [4]; at 50.0 µM 46.3% | [5]; [7] 3% | [6]; [7] 0%
active: [1]; [8] 71% | [1]; at 50.0 µM 71.7% | [3]; [8] 83% | [3]; at 50.0 µM 92.3% | [5]; [8] 87% | [5]; at 50.0 µM 80.1% | [6]; [8] 76% | [6]; at 50.0 µM 90.7%

C/C(=N/NC(=S)N1CCCC1)c1cccc(/C(C)=N\NC(=S)N2CCCC2)n1
inactive: [1]; [7] 11% | [1]; [8] 12% | [1]; at 50.0 µM 15.2% | [2]; [7] 13% | [2]; [8] 28% | [2]; at 50.0 µM -14.9% | [3]; [7] -17% | [3]; [8] -4% | [3]; at 50.0 µM -6.45% | [4]; [7] 1% | [4]; [8] -4% | [4]; at 50.0 µM -3.15% | [5]; [7] -3% | [5]; [8] 5% | [5]; at 50.0 µM -8.05% | [6]; [7] 17% | [6]; [8] 18% | [6]; at 50.0 µM 1.65%

Cc1cc(O)cc2c1c(=O)c1ccccc1n2C
inactive: [1]; [7] 15% | [1]; [8] 29% | [1]; at 50.0 µM 39% | [2]; [7] 15% | [2]; [8] 24% | [2]; at 50.0 µM 24.5% | [3]; [7] 20% | [3]; [8] 17% | [3]; at 50.0 µM 11.4% | [4]; [7] 15% | [4]; [8] 25% | [4]; at 50.0 µM 1.8% | [5]; [7] 18% | [5]; [8] 25% | [5]; at 50.0 µM 2.4% | [6]; [7] 23% | [6]; [8] 34% | [6]; at 50.0 µM 11.6%

O=C(CCCCCCCCCCc1ccccc1)c1c(O)cccc1O
active: [1]; [8] 96% | [1]; at 50.0 µM 82.7% | [2]; [8] 97% | [2]; at 50.0 µM 89% | [3]; [8] 97% | [3]; at 50.0 µM 87.2% | [4]; [8] 95% | [4]; at 50.0 µM 83.3% | [5]; [8] 97% | [5]; at 50.0 µM 85.4% | [6]; [8] 95% | [6]; at 50.0 µM 79.3%
inactive: [1]; [7] 37% | [2]; [7] 29% | [3]; [7] 45% | [4]; [7] 24% | [5]; [7] 41% | [6]; [7] 39%

N#Cc1ccc(C(F)(F)F)cc1[N+](=O)[O-]
active: [1]; [8] 99% | [1]; at 50.0 µM 99% | [2]; [8] 99% | [2]; at 50.0 µM 99.2% | [3]; [8] 99% | [3]; at 50.0 µM 99.4% | [4]; [8] 99% | [4]; at 50.0 µM 98.8% | [5]; [8] 99% | [5]; at 50.0 µM 99.2% | [6]; [8] 99% | [6]; at 50.0 µM 99.2%
inactive: [1]; [7] 47% | [2]; [7] 44% | [3]; [7] 63% | [4]; [7] 20% | [5]; [7] 31% | [6]; [7] 37%

O=C(OCc1ccccc1)C(O)c1ccccc1 (stereo unspecified)
inactive: [1]; [7] -2% | [1]; [8] 16% | [1]; at 50.0 µM 24.1% | [2]; [7] 2% | [2]; [8] 6% | [2]; at 50.0 µM -7.1% | [3]; [7] -1% | [3]; [8] 3% | [3]; at 50.0 µM -14.7% | [4]; [7] -4% | [4]; [8] 1% | [4]; at 50.0 µM 41.1% | [5]; [7] -3% | [5]; [8] -2% | [5]; at 50.0 µM 18.4% | [6]; [7] -1% | [6]; [8] 10% | [6]; at 50.0 µM 16.2%

O=C(O)C1(Cc2ccc3c(c2)CCC3)Cc2ccccc2C1=O (stereo unspecified)
inactive: [1]; [7] 9% | [1]; [8] 9% | [2]; [7] -6% | [2]; [8] -6% | [3]; [7] 3% | [3]; [8] 3% | [4]; [7] 3% | [4]; [8] 3% | [5]; [7] -7% | [5]; [8] -7% | [6]; [7] 1% | [6]; [8] 1%
active: [1]; at 50.0 µM 89.9% | [2]; at 50.0 µM 92.4% | [3]; at 50.0 µM 87.5% | [4]; at 50.0 µM 88.2% | [5]; at 50.0 µM 90.2% | [6]; at 50.0 µM 87%

CC(C)(C)c1cc2c3c(c1)Oc1cc(C(C)(C)C)cc4c1C3(O)c1c(cc(C(C)(C)C)cc1O4)O2
inactive: [1]; [7] 19% | [2]; [7] 22% | [3]; [7] -5% | [4]; [7] 14% | [5]; [7] 12% | [6]; [7] 14%
active: [1]; [8] 99% | [1]; at 50.0 µM 89.8% | [2]; [8] 100% | [2]; at 50.0 µM 88.5% | [3]; [8] 99% | [3]; at 50.0 µM 86.4% | [4]; [8] 98% | [4]; at 50.0 µM 87.3% | [5]; [8] 98% | [5]; at 50.0 µM 84.7% | [6]; [8] 100% | [6]; at 50.0 µM 87.7%

ON(C(=Nc1ccc(Cl)cc1)c1ccccc1)c1ccccc1
active: [1]; [8] 98% | [1]; at 50.0 µM 98% | [2]; [8] 99% | [2]; at 50.0 µM 99.2% | [3]; [8] 99% | [3]; at 50.0 µM 99% | [4]; [8] 98% | [4]; at 50.0 µM 99.2% | [5]; [8] 98% | [5]; at 50.0 µM 98.8% | [6]; [8] 99% | [6]; at 50.0 µM 99%
inactive: [1]; [7] -10% | [2]; [7] 7% | [3]; [7] -5% | [4]; [7] -11% | [5]; [7] 7% | [6]; [7] 9%

Oc1ccc(C/C=C/c2ccccc2)cc1O
inactive: [1]; [7] 3% | [1]; at 50.0 µM 56.8% | [2]; [7] 4% | [3]; [7] 13% | [3]; at 50.0 µM 47.8% | [4]; [7] -7% | [5]; [7] -1% | [6]; [7] 9%
active: [1]; [8] 98% | [2]; [8] 99% | [2]; at 50.0 µM 99.1% | [3]; [8] 99% | [4]; [8] 98% | [4]; at 50.0 µM 98.8% | [5]; [8] 98% | [5]; at 50.0 µM 99.2% | [6]; [8] 98% | [6]; at 50.0 µM 99.2%
